From PubChem BioAssay (EPA / NIEHS)
Results filed as inconclusive are left out. Active and inactive are the calls of the source. How the source made its calls, unless noted: active means hit-call score of the fitted dose curve at least 0.9, where 1 is the maximum; inactive means score below 0.9.

Legend:
[1] = ACEA_ER_80hr: ACEA Biosciences xCELLigence Real-Time Cell Analysis on Estrogen Receptor Agonism for Proliferation (AID 2282667; active means hit-call score of the fitted dose curve at least 0.9, where 1 is the maximum); settings: T47D proliferation, impedance (xCELLigence), 80 h
Summary of the method: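 Cell-growth kinetics were measured by impedance in T47D cells treated continuously with compound (top 100 uM final, 1:4 steps, 8 points). Activity at 80 h was scored as signal gain over the DMSO baseline.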

[2] = ATG_CRE_CIS: Attagene CIS-FACTORIAL HepG2 Assay for human cAMP Responsive Element (CRE) binding protein 3 (AID 2282926); settings: HepG2 CRE cis-reporter, Attagene multiplexed mRNA; actives raise or lower the signal
Summary of the method: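 Cells carrying cis-regulated reporter constructs respond through their own endogenous factors. After 24 h treatment, RNA is reverse-transcribed, amplified, labelled and sized by capillary electrophoresis; up- and down-regulation are both scored against vehicle.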

[3] = target: CCAAT/enhancer-binding protein beta (Homo sapiens) (UniProt P17676); assay: ATG_C_EBP_CIS: Attagene CIS-FACTORIAL HepG2 Assay for human CCAAT/Enhancer Binding Protein (C/EBP) beta (AID 2282927); settings: HepG2 Attagene cis-factorial transcription factor reporter; actives raise or lower the signal
CCAAT/enhancer-binding protein beta (Homo sapiens), sequence (P17676 whole entry, looked up): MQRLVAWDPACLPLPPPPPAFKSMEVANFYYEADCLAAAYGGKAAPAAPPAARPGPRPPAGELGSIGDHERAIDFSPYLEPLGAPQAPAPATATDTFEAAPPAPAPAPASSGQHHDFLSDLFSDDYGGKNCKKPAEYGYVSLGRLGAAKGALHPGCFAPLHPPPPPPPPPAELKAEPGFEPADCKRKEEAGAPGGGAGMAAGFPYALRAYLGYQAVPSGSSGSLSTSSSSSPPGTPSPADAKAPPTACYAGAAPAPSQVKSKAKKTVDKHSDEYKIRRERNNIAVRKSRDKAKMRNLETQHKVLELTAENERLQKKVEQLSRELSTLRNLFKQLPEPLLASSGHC
Summary of the method: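 Following a 24 h incubation with test chemical, transfected HepG2 cells yielded RNA whose reporter transcripts were quantified by RT-PCR and fluorescent capillary electrophoresis, with DMSO serving as baseline for bidirectional fitting.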

[4] = ATG_CMV_CIS: Attagene CIS-FACTORIAL HepG2 Assay for human CMV (Internal Marker) (AID 2282928); settings: HepG2 CMV promoter reporter, transcription factor profiling; actives raise or lower the signal;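 further: endpoint acts as a background internal control marker rather than a target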
Summary of the method: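 Bidirectional fits against DMSO are applied to reporter mRNA, read by RT-PCR with capillary electrophoresis, from HepG2 cells exposed 24 h. The endpoint serves as an internal CMV background marker within the cis-factorial reporter panel.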

[5] = ATG_DR4_LXR_CIS: Attagene CIS-FACTORIAL HepG2 Assay for human Liver X Receptor (LXR), DR4 submotif (AID 2282929); settings: HepG2 Attagene DR4 cis-reporter, mRNA transcription; actives raise or lower the signal
Summary of the method: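 Total RNA from 24 h-treated, MRTU-transfected HepG2 cells underwent reverse transcription, PCR, fluorescent primer extension and restriction digestion before capillary electrophoresis. Both increases and decreases in reporter signal were fitted against DMSO.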

[6] = target: Aryl hydrocarbon receptor (Homo sapiens) (UniProt P35869); assay: ATG_Ahr_CIS: Attagene CIS-FACTORIAL HepG2 Assay for human Aryl Hydrocarbon Receptor (Ahr) (AID 2282930); settings: HepG2 AhR cis-factorial reporter transcription; actives raise or lower the signal
Aryl hydrocarbon receptor (Homo sapiens), sequence (P35869 whole entry, looked up): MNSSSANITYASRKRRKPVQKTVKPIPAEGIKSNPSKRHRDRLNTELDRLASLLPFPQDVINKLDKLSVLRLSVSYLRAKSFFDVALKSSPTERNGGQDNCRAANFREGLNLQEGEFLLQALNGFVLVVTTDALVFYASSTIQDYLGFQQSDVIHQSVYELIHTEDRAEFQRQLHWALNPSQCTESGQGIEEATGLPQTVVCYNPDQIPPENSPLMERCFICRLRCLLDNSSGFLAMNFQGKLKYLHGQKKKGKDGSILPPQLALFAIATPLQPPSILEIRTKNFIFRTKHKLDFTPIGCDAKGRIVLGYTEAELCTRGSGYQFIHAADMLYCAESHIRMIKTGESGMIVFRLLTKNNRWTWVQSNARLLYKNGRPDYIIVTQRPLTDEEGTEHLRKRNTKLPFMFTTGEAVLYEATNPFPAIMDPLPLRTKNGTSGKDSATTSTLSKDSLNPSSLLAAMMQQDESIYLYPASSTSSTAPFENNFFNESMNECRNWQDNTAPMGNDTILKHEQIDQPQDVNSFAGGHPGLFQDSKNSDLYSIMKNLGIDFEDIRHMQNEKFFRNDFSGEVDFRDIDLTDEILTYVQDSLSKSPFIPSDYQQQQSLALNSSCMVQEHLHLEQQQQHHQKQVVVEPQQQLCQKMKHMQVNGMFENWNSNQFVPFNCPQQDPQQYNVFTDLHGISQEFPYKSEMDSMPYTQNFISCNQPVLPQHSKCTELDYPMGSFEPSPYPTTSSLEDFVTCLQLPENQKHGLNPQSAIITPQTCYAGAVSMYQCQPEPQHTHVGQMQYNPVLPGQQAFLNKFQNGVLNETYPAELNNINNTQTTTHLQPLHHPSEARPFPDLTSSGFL
Summary of the method: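 Values derive from bidirectional fitting against DMSO negative control. Underlying signal: cis-element reporter mRNA in transiently transfected HepG2, harvested 24 h post-dose and measured by RT-PCR plus capillary electrophoresis.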

[7] = ATG_AP_1_CIS: Attagene CIS-FACTORIAL HepG2 Assay for human Activator Protein 1 (AP-1) (AID 2282931); settings: HepG2 Attagene cis-factorial AP-1 reporter mRNA; actives raise or lower the signal
Summary of the method: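 HepG2, transient cis-reporter transfection; 24 h; readout RT-PCR/CE fluorescence; DMSO baseline, gain and loss fitted.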

[8] = ATG_AP_2_CIS: Attagene CIS-FACTORIAL HepG2 Assay for human Activator Protein 2 (AP-2) (AID 2282932); settings: HepG2 AP-2 cis-reporter, Attagene transcription factor profiling; actives raise or lower the signal
Summary of the method: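 Assay in transfected HepG2 with promoter-regulated reporters, 24 h incubation after dosing. Signal is reporter mRNA fluorescence (RT-PCR, capillary electrophoresis), analysed for both increases and decreases relative to DMSO controls.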

[9] = ATG_BRE_CIS: Attagene CIS-FACTORIAL HepG2 Assay for human Bone Morphogenetic Protein (BMP) Response Element (BRE) (AID 2282933); settings: HepG2 BMP response element reporter, Attagene transcription factor profiling; actives raise or lower the signal
Summary of the method: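 HepG2 cells transiently transfected with multiplexed cis-element reporter units were dosed with chemical for 24 h. Reporter mRNA was measured by RT-PCR with fluorescent labelling, HpaI digestion and capillary electrophoresis; bidirectional fitting relative to DMSO.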

[10] = target: Retinoic acid receptor alpha (Homo sapiens) (UniProt P10276); assay: ATG_DR5_RAR_CIS: Attagene CIS-FACTORIAL HepG2 Assay for human Retinoic Acid Receptor Alpha (RARE), DR5 submotif (AID 2282934); settings: HepG2 Attagene cis-factorial RARE DR5 reporter, mRNA; actives raise or lower the signal
Retinoic acid receptor alpha (Homo sapiens), sequence (P10276 whole entry, looked up): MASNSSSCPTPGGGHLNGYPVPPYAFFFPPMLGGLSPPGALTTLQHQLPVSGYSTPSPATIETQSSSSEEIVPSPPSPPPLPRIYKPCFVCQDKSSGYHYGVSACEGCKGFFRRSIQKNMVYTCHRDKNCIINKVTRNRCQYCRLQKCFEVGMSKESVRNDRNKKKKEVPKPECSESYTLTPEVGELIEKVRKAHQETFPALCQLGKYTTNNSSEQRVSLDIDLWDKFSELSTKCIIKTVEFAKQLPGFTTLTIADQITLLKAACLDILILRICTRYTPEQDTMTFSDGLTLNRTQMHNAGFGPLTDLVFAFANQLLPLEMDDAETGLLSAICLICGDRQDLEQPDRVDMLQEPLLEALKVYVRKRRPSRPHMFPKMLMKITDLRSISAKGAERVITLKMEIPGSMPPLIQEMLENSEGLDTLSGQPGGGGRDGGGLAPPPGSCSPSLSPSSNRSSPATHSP
Summary of the method: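 Endpoint fitted in both directions relative to DMSO as negative control. It reflects DR5 cis-element reporter mRNA induction in transiently transfected HepG2 cells, measured 24 h after dosing through RT-PCR and fluorescent capillary electrophoresis.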

[11] = target: Transcription factor E2F1 (Homo sapiens) (UniProt Q01094); assay: ATG_E2F_CIS: Attagene CIS-FACTORIAL HepG2 Assay for human E2F Transcription Factor 1 (AID 2282935); settings: HepG2 Attagene cis-reporter, E2F reporter RNA transcripts; actives raise or lower the signal
Transcription factor E2F1 (Homo sapiens), sequence (Q01094 whole entry, looked up): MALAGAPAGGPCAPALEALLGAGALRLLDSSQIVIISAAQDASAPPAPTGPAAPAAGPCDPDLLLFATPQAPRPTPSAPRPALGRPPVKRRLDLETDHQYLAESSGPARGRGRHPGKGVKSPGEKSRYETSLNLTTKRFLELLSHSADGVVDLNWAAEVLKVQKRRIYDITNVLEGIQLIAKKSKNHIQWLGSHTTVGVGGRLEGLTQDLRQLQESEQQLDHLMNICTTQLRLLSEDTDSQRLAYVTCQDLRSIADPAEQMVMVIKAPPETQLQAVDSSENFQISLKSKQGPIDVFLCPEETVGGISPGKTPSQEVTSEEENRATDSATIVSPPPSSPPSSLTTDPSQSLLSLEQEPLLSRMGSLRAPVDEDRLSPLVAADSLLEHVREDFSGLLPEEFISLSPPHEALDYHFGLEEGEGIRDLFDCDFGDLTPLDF
Summary of the method: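 In this cis-factorial format, endogenous factor activity drives transfected reporters in HepG2; transcripts collected at 24 h are quantified by fluorescence after RT-PCR and capillary separation.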

[12] = ATG_E_Box_CIS: Attagene CIS-FACTORIAL HepG2 Assay for human Enhancer Box (E-box) (AID 2282936); settings: HepG2 E-box cis-reporter transcription, actives raise or lower the signal
Summary of the method: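 Measured 24 h post-dosing in HepG2 cells transfected with multiple cis-regulated reporter units, signal being reporter mRNA induction detected by fluorescent RT-PCR with capillary electrophoresis; gain or loss fitted against DMSO.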

[13] = ATG_M_61_CIS: Attagene CIS-FACTORIAL HepG2 Assay for M61 Transcription Factor (Internal Marker) (AID 2282937); settings: HepG2 Attagene CIS-FACTORIAL M61 internal marker reporter; actives raise or lower the signal
Summary of the method: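 Transfect HepG2 with MRTUs; dose 24 h; isolate RNA; reverse-transcribe with DNase I treatment; PCR-amplify, FAM-label and cut with HpaI for 2 h at 37 C; resolve by CE. Bidirectional fitting against DMSO.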

[14] = ATG_EGR_CIS: Attagene CIS-FACTORIAL HepG2 Assay for human Early Growth Response 1 (EGR1) (AID 2282938); settings: HepG2 Attagene CIS-FACTORIAL EGR reporter mRNA; actives raise or lower the signal
Summary of the method: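 After a 24 h treatment of transiently transfected HepG2 cells, total RNA was reverse-transcribed and reporter sequences PCR-amplified, labelled and run on capillary electrophoresis. Reporters sit under cis-regulatory promoters sensing endogenous factors.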

[15] = ATG_M_19_CIS: Attagene CIS-FACTORIAL HepG2 Assay for M19 Transcription Factor (Internal Marker) (AID 2282939); settings: HepG2 Attagene CIS-FACTORIAL M19 internal marker reporter; actives raise or lower the signal
Summary of the method: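 HepG2 cells transiently transfected with cis-regulated multiple reporter transcription units were dosed for 24 h; reporter mRNA was quantified by RT-PCR, 6-FAM primer-extension labelling, HpaI digestion and capillary electrophoresis, with bidirectional fitting against DMSO baseline.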

[16] = ATG_ERE_CIS: Attagene CIS-FACTORIAL HepG2 Assay for Estrogen Response Element (ERE) (AID 2282940); settings: HepG2 ERE cis-reporter, Attagene RNA transcript; actives raise or lower the signal
Summary of the method: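 HepG2 cells transiently transfected with cis-promoter-driven multiplexed reporter transcription units report endogenous TF activity. After 24 h compound exposure, reporter mRNA is quantified by RT-PCR with capillary electrophoresis fluorescence; bidirectional fitting versus DMSO baseline.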

[17] = ATG_Ets_CIS: Attagene CIS-FACTORIAL HepG2 Assay for human Erythroblast Transformation Specific (ETS) (AID 2282941); settings: HepG2 ETS cis-reporter transcription, actives raise or lower the signal
Summary of the method: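 Endogenous transcription factor activity read as reporter mRNA via RT-PCR and capillary electrophoresis, with gain or loss fitted bidirectionally against DMSO. Human HepG2 liver cells, transiently transfected CIS reporter constructs, 24 h exposure.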

[18] = target: Hepatocyte nuclear factor 3-beta (Homo sapiens) (UniProt Q9Y261); assay: ATG_FoxA2_CIS: Attagene CIS-FACTORIAL HepG2 Assay for human Forkhead box A2 (FOXA2) (AID 2282942); settings: HepG2 cis-reporter transcription factor activity, 24 h; actives raise or lower the signal
Hepatocyte nuclear factor 3-beta (Homo sapiens), sequence (Q9Y261 whole entry, looked up): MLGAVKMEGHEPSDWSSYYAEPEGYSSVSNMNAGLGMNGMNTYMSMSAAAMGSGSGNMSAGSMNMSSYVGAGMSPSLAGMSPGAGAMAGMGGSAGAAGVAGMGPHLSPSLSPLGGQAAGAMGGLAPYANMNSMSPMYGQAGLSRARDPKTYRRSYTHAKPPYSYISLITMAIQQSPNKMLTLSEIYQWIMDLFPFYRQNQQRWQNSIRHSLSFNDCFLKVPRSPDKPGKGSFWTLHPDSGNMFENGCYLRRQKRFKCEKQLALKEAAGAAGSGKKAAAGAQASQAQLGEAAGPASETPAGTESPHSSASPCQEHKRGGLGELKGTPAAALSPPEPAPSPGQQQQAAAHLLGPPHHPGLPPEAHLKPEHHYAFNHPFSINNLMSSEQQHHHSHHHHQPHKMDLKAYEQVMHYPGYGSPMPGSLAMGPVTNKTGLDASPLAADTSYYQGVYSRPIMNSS
Summary of the method: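 24 h dosing of HepG2 bearing cis-reporter constructs; mRNA readout by RT-PCR/CE fluorescence; bidirectional fit, DMSO baseline.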

[19] = ATG_FoxO_CIS: Attagene CIS-FACTORIAL HepG2 Assay for human Forkhead box O (FoxO) (AID 2282943); settings: HepG2 Attagene cis-reporter, FoxO element, mRNA; actives raise or lower the signal
Summary of the method: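 Values reflect reporter mRNA induction or loss in HepG2 cells 24 h post-dosing, fitted bidirectionally with DMSO as negative control and baseline. Detection used RT-PCR and fluorescence capillary electrophoresis.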

[20] = ATG_GATA_CIS: Attagene CIS-FACTORIAL HepG2 Assay for human GATA Binding Protein (AID 2282944); settings: HepG2 GATA cis-element reporter, Attagene multiplex mRNA; actives raise or lower the signal
Summary of the method: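 HepG2 cells transiently transfected with multiplexed cis-element reporter units reflecting endogenous transcription factor activity; reporter mRNA measured after 24 h dosing by RT-PCR, 6-FAM labeling, HpaI digestion and capillary electrophoresis. Bidirectional fitting versus DMSO baseline.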

Measured: AC50

O=C(O)CC(C(=O)O)S(=O)(=O)O (stereo not drawn)
inactive: all assays above

CCCc1ccc(O)c(OC)c1
active: [5] 33.8 µM
inactive: all other assays above

CC(C)CC(=O)OCc1ccccc1
not listed: [20]
inactive: all other assays above

Cc1c[nH]c(=O)[nH]c1=O
inactive: all assays above

COC(C=C(C)CCC=C(C)C)OC
active: [7] 146 µM
not listed: [20]
inactive: all other assays above

CCCCCCCCCCCC(=O)OCC
inactive: all assays above

CCCCCCCC(=O)OCC
inactive: all assays above
